# Sampled rows, rich in hits. Any-hit rate of the full collection: about 1.5%.
# BRCT PPI green – inhibitors of human BRCA1 BRCT-phosphoprotein interaction (green fluorophore); P38398; BRCA1 BRCT-phosphopeptide binding, green fluorescence polarization; Potency, µM (series often up to 76.9 µM), inactives show at the highest dose activity change, negative = inhibition, hits mostly inhibitors; actives 0.05% (n = 75,000);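 also: potency is read from the fitted curve at half-maximal effect; plate controls were peptide without protein for full effect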
#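 Fluorescence polarization: His-tagged BRCT (~35 kDa BRCA1 C-terminus, 250 nM) bound to 100 nM fluorescein-labeled phosphorylated 10-aa BACH1 peptide, pH 7.3 phosphate buffer with DTT and Tween 20. Compounds incubated 12 min at room temperature; inhibition read as lowered polarization.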
# BRCT inh red – disrupts BRCA1 BRCT binding to phosphoprotein, red fluorophore readout; P38398; BRCT-phosphopeptide binding, red fluorescence polarization; Potency, µM (highest dose often 76.9 µM), for the others: at the top dose activity change, negative = inhibition, hits mostly inhibitors; actives 0.03% (n = 75,000); AID 892; also: % is scaled to controls: 0 for no effect and ±100 for the full control effect
#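 Rhodamine-labelled pBACH1 10-mer (100 nM) bound to BRCT domain (100 nM) at pH 7.3; compounds incubated 12 min room temperature, polarization read. Free peptide defines full inhibition; unlabelled decapeptide titrated as control.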
# Caspase-1 inhib – blocks human caspase-1 allosterically or competitively. P29466. Caspase-1 enzyme, Ac-WEHD-AFC fluorogenic rate. Potency, µM (top dose mostly 57.5 µM), inactives show top-dose activity change, negative = inhibition, actives largely listed as inhibitors. actives 0.03% (n = 75,000). AID 900;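 also: potency is read from the fitted curve at half-maximal effect; plate controls were vehicle for no effect and no substrate for full effect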
# 15-hLO inh – inhibitors of human 15-lipoxygenase (ALOX15); P16050; actives 1.4% (n = 74,000); Potency, µM (titrated, usually from 57.1 µM), for inactives: at the highest dose activity change, negative = inhibition, usual class: inhibitors; purified 15hLO-1, xylenol orange hydroperoxide absorbance; AID 887; also: potency is read from the fitted curve at half-maximal effect; % is scaled to controls: 0 for no effect and ±100 for the full control effect; nearly all actives have a fitted effect of over 55% in size
#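 Quantitative HTS in 25 mM Hepes pH 7.5 containing 0.01% Triton X-100: human 15hLO-1 at 40 nM, arachidonic acid at 50 uM, 6 min turnover. Product quantified via ferrous oxidation/xylenol orange, 573:405 nm absorbance ratio.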
# Casp7 inh – blocks human caspase-7 allosterically or competitively | P55210 | recombinant caspase-7, Ac-DEVD-AFC fluorescence rate | Potency, µM (series often up to 57.5 µM), for inactives: at the highest dose activity change, negative = inhibition, actives largely listed as inhibitors | actives 0.02% (n = 75,000); active = well fitted inhibition curve with a large enough effect in the main read-out, with a control signal flat, not every such curve was filed as active; inconclusive = small, poorly fitted or top-dose-only effect, or a change in a side signal; also: potency is read from the fitted curve at half-maximal effect; % of control where 0% means no effect
# USP2a inhib – USP2a (human) protease inhibition. O75604. USP2a enzymatic assay, qHTS inhibition. Potency, µM (series often up to 38.3 µM), for inactives: top-dose activity change, negative = inhibition, most hits filed as inhibitors. actives 0.1% (n = 60,000); also: potency is read from the fitted curve at half-maximal effect; nearly all actives have a fitted effect of over 60% in size
#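 USP2 core (20nM final) preincubated 30 min RT with compound, then Ub-PLA2 20nM and NBD C6-HPC 20uM final added; buffer 20mM Tris-HCl pH 8.0, 2mM CaCl2. Fluorescence Ex 460/Em 535 read at 0 and 2.5 h; normalized to NEM.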
# Numbers without * were called inactive; ? = inconclusive; / = not tested or not shown; [ ] = another dose, or the depositor's remark. Unless noted, calls follow the shape of the dose curve; as a rule, active = well fitted curve in the direction sought with a large enough effect; inconclusive = small, poorly fitted or top-dose-only effect, or another doubt; inactive = no such curve, though single readings can be large; an effect the other way counts as inactive or inconclusive.
SMILES,BRCT PPI green,BRCT inh red,Caspase-1 inhib,15-hLO inh,Casp7 inh,USP2a inhib
COc1cccc2c1C(=O)c1c(O)c3c(c(O)c1C2=O)C[C@@](O)(C(=O)CO)C[C@@H]3O[C@H]1C[C@H](N)[C@H](O)[C@H](C)O1,9.7%,10µM*,-4.3%,10.4%,-4.3%,/
O=C(/C=C/c1ccc(O)c(O)c1)OCCc1ccccc1,-0.9%,0.4%,-1.4%,0.501µM*,-1.4%,16.9%
Cc1cc(C(=O)CSc2nnc(-c3ccco3)o2)c(C)n1-c1ccc2c(c1)OCCO2,0.5%,0.1%,-2.7%,-24.6%,-2.0%,21.3%
O=C(Cc1ccc(S(=O)(=O)N2CCOCC2)s1)Nc1ccc2c(c1)CCC2,-0.9%,0.6%,-3.3%,-29.1%,-4.9%,43.2%
CC(C)CO/N=C1/C[C@@H](O)[C@@H](O)[C@@H]2[C@@H]3C(=O)N(Cc4ccc5c(c4)OCO5)C(=O)[C@H]3CC[C@H]12,-1.2%[15.4 µM],-1.2%[15.4 µM],-2.0%[11.5 µM],1.2%[11.4 µM],0.9%[11.5 µM],/
N#C/C(=C\c1ccc(O)c(O)c1)C(=O)NCCCc1ccccc1,2.2%,-1.9%,-0.8%,2.51µM*,-6.1%,-3.1%
COc1ccc(C(=O)c2ccc(OC)cc2O)c(O)c1,-1.0%,-0.4%,-1.6%,-5.9%,-1.4%,-0.4%
CCCn1c(-c2ccc(F)cc2)nc2c(N3CCN(C)CC3)nc(C)nc21,-2.1%,-0.4%,1.5%,20µM*,-1.0%,/
CCOC(=O)c1sc(=S)n(-c2cc(OC)ccc2OC)c1N,-1.2%,-0.1%,0.8%,12.6µM*,0.5%,-3.7%
Cc1ccc2cc(CN(Cc3ccc4c(c3)OCO4)Cc3nnnn3Cc3ccco3)c(=O)[nH]c2c1C,6.6%,-3.9%,?,25.1µM*,-25.4%,265.5%
O=C(/C=C/c1ccc(O)cc1)c1ccc(O)cc1O,1.0%[15.4 µM],1.0%[15.4 µM],-2.7%[11.5 µM],-9.6%[11.4 µM],0.2%[11.5 µM],-9.3%
Oc1cc2c(cc1O)C1c3ccc(O)c(O)c3OCC1(O)C2 (configuration not stated),0.5%[3.08 µM],2.3%,0.9%,5.01µM*,-8.3%,-0.5%
O=c1c2ccccc2c2ccccc2c(=O)n1Cc1ccco1,-0.5%,0.6%,-3.0%,-9.7%,-0.3%,12.8%
O=C(O)c1ccc2cc(-c3ccc(O)c(C45CC6CC(CC(C6)C4)C5)c3)ccc2c1,0.5%,-3.2%,-3.3%,?,-10.2%,/
Cc1ccc(C)c2[nH]c(=O)c(CN(Cc3ccco3)S(=O)(=O)c3ccc4c(c3)OCCO4)cc12,2.6%,-5.4%,-2.4%,-16.9%,-2.7%,34.5%
Oc1c(Br)cc(Br)cc1CN(Cc1cc(Br)cc(Br)c1O)C1CCCCC1,-1.9%[15.4 µM],0.7%[15.4 µM],-3.1%[11.5 µM],-8.5%[11.4 µM],-13.9%[11.5 µM],/
O=C(O)/C=C\c1ccc(O)c(O)c1,1.6%[34.4 µM],0.2%[34.4 µM],-0.7%[25.7 µM],-6.9%[25.6 µM],-3.0%[25.7 µM],-10.3%[17.1 µM]
CCN1C(=O)[C@@H]2[C@H]3C(=CC[C@@H]2C1=O)C1(OCCCO1)[C@H]1O[C@@H]1[C@H]3O,-1.0%[15.4 µM],0.9%[15.4 µM],-1.8%[11.5 µM],?,-3.0%[11.5 µM],/
CCOC(=O)C1CCN(C(=O)Nc2ccc3nc(-c4ccco4)c(-c4ccco4)nc3c2)CC1,-29.1%,?,/,5.01µM*,?,-23.0%
O=C(NC1CCCC1)c1ccc2nc(-c3ccco3)c(-c3ccco3)nc2c1,-2.5%,-3.4%,/,10µM*,?,33.3%
CC(=O)OCC1OC(C#CCC2CCCCC2)C=CC1OC(C)=O (configuration not stated),-1.9%[15.4 µM],0.3%[15.4 µM],0.8%[11.5 µM],8.6%[11.4 µM],-0.9%[11.5 µM],/
O=C(O)c1ccc(Cl)c(S(=O)(=O)Nc2ccccc2)c1,-1.3%,1.7%,1.6%,-4.0%,-2.1%,/
N=c1c2c(-c3ccccc3)c(-c3ccccc3)n(Cc3ccco3)c2ncn1Cc1ccco1,60.5%,-3.8%,-3.1%,25.1µM*,-3.2%,11.9%
NC(=S)N/N=C\c1c[nH]c2ccccc12,-0.7%[15.4 µM],-1.6%[15.4 µM],0.3%[11.5 µM],2.7%[11.4 µM],-0.2%[11.5 µM],/
CCOC(=O)C[C@@H](C(=O)OCC)[C@@H]1CCCCC1=O,0.1%[15.4 µM],-1.1%[15.4 µM],1.0%[11.5 µM],0.4%[11.4 µM],2.2%[11.5 µM],/
SMILES,BRCT PPI green,BRCT inh red,Caspase-1 inhib,15-hLO inh,Casp7 inh,USP2a inhib
COc1cccc2c1C(=O)c1c(O)c3c(c(O)c1C2=O)C[C@](O)(C(C)=O)C[C@H]3O[C@@H]1C[C@H](N)[C@H](O)[C@H](C)O1,7.3%[34.4 µM],?,-4.4%[25.7 µM],7.1%[25.6 µM],-1.0%[25.7 µM],48.9%[17.1 µM]
CCOC(=O)c1c(-c2ccc(C)o2)csc1N,1.2%,0.2%,/,1.58µM*,?,29.6%[7.66 µM]
CCCCCCCCCCCC1=C(O)C(=O)C=C(O)C1=O,-6.4%,-17.2%,-4.9%,5.01µM*,-14.4%,60.2%
CN(C)C1CCN(C(=O)c2ccc(-n3c(=O)c(=O)[nH]c4ccccc43)cc2)C1 (configuration not stated),-1.4%,-0.9%,-4.2%,-5.7%,-1.5%,/
O=c1ccc2cc3c([nH]c4ccc(Br)cc43)oc-2c1O,-1.2%,-1.8%,-1.9%,25.1µM*,-12.7%,108.9%[46.1 µM]
N#C/C(=C\c1ccc(O)c(O)c1)C(=O)c1ccc(O)c(O)c1,5.5%,1.6%,4.8%,3.98µM*,3.0%,-14.2%
CC1(C)CC(=O)C2=C(C1)OC(N)=C(C#N)C2C1CC=CCC1 (configuration not stated),-1.3%,-3.0%,1.0%,31.6µM*,0.6%,2.0%
C=CCC(O)CC1C2C(CC(O)CC=C)C3C1C3C2OC(C)(C)C (configuration not stated),-0.7%[15.4 µM],1.0%[15.4 µM],1.3%[11.5 µM],2.7%[11.4 µM],-1.6%[11.5 µM],/
CCCc1ccc(Oc2c(-c3ccc(O)c(C)c3O)n[nH]c2C)cc1,-0.8%,-0.8%,-4.0%,?,-4.1%,15.8µM*
Cc1cc(C(=O)CSc2nnc(-c3cccs3)o2)c(C)n1-c1ccccc1,7.6%,0.4%,-8.4%,20µM*,-10.4%,17.4%
O=C1CCCC(O)=C1C(C#Cc1ccccc1)C1=C(O)CCCC1=O,-1.1%,-0.3%,-1.2%,7.94µM*,0.2%,5.0%
C/C(CCN1CCc2nc(-c3ccccc3)c(-c3ccccc3)cc2C1)=N\O[C@@H](C)CN1CCCCc2nc(C)c(C)cc21,0.0%[15.4 µM],0.4%[15.4 µM],-8.5%[11.5 µM],-2.8%[11.4 µM],0.1%[11.5 µM],/
COc1ccc(CC(NC(C)=O)C(=O)NC2CCN(c3nc(C)cc(C)c3C#N)CC2)c(OC)c1 (configuration not stated),2.8%,-1.8%,-4.8%,25.1µM*,-2.8%,25.1%
O=C1[C@H]2[C@H]3[C@H](O)[C@H](O)C/C(=N/OC[C@@H](O)COCc4ccco4)[C@@H]3CC[C@@H]2C(=O)N1C[C@@H]1CCCO1,-2.1%[15.4 µM],-0.2%[15.4 µM],-1.9%[11.5 µM],15.4%[11.4 µM],-0.9%[11.5 µM],/
Cc1cc(C(=O)CSc2nnc(-c3cccnc3)n2-c2ccccc2F)c(C)n1C,-1.8%,-12.3%,2.9%,15.8µM*,-1.6%,27.1%
COc1cccc(-c2cnc(NCc3cc(Cl)ccc3O)n2C)c1,-1.4%,-2.3%,-5.6%,31.6µM*,-5.0%,-1.6%

# Assay outcomes as filed in PubChem BioAssay.
